FXN GAA850 act: FXN promoter activators, primary screen, cell-based, luciferase luminescence, HEK293 lucGAA850. HEK293 lucGAA850 FXN promoter luciferase reporter, 24 h; percent of 10 µM SAHA response. activation, % at 6 µM. actives 0.56% (n = 360,000). AID 540364, 2011;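 active = activation above the average of all compounds screened plus 3 SD, cutoff fixed separately per campaign, cut at about 7.5% in these data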
MITF act: activators of MITF-driven TRPM1 promoter reporter, primary screen, cell-based, SK-MEL-5, luciferase, single point. AID 588334, 2011. SK-MEL-5 TRPM1-promoter luciferase, 24 h; % of positive control, neutral wells = 0. activation, % at 12.5 µM. actives 0.75% (n = 300,000);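 active = mean activation of at least 80% with every replicate also reaching 80%; inconclusive = mean reaches 80% but some replicate falls short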
esBAF inh: Bmi1 luciferase reporter increase in mESCs, primary screen, esBAF inhibitor project, mouse ES cells, Bmi1 luciferase knock-in, single point; actives 2% (n = 350,000); 24 h; 100% = twice the neutral-well signal; reporter increase, % at 12.5 µM; in the data active = activation above about 40%; inconclusive = no clear call, values can overlap the other calls;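 also: a rise in the Bmi1 reporter signal indicates esBAF inhibition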
AHR act: AHR activators, primary screen, cell-based, luminescence, luciferase reporter, human; actives 2.5% (n = 320,000); Aryl hydrocarbon receptor (Homo sapiens), P35869; AHR-responsive luciferase reporter cells; activation, % at 5 µM; in the data active = activation above about 47%
Target sequence (P35869 whole entry, looked up): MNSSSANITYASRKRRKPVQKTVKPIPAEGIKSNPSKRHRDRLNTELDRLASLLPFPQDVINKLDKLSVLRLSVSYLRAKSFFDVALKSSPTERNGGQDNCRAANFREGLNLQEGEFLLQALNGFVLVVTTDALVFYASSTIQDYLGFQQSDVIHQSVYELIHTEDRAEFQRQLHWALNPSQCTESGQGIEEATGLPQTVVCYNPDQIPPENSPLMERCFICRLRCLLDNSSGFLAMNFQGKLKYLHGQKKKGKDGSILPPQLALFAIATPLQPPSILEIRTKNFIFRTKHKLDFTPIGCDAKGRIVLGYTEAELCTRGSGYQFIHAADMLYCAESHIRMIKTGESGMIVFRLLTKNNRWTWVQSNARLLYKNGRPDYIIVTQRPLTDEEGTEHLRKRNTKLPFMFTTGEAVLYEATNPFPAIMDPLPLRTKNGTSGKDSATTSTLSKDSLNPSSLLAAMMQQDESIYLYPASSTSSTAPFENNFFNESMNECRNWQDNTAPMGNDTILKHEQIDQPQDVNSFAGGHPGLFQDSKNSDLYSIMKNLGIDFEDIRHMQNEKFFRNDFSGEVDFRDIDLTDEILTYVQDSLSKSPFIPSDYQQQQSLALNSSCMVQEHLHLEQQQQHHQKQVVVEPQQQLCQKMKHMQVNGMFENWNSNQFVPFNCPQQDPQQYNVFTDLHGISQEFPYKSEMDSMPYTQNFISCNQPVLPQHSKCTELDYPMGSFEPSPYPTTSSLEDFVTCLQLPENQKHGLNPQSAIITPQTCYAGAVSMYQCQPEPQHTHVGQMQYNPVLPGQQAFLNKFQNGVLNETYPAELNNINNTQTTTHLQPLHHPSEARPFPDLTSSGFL
Wnt act: Wnt/beta-catenin pathway activators, primary screen, cell-based, plate reader, single point. Wnt/beta-catenin reporter cell assay, activator. actives 1.2% (n = 300,000). activation, % at 9.35 µM; in the data active = activation above about 30%, passing the limit was not always enough; inconclusive = no clear call, values can overlap the other calls
A number is an active result; 0 = inactive; ? = inconclusive; - = not tested or not shown. Most compounds without a hit are left out; they make up all but 4.2% or so of the library.

SMILES	FXN GAA850 act	MITF act	esBAF inh	AHR act	Wnt act
O=C(O)c1ccc(N/N=C/c2cccc(C(F)(F)F)c2)cc1	0	110	92	0	0
C[C@@H]1CN([C@@H](C)CO)C(=O)c2cccc(NS(C)(=O)=O)c2O[C@H]1CN(C)Cc1ccncc1	-	-	0	-	-
Cc1ccc(-c2cc3ccccc3nc2N)cc1	0	-	47	0	0
CCN(CC)S(=O)(=O)c1ccc2oc(Nc3ccccc3)nc2c1	0	0	71	0	0
CCn1c(=O)cc(OCC(=O)N2CCN(c3ccc(F)cc3)CC2)c2ccccc21	0	0	-	54.0	0
Cn1cnc2cc(NC(=O)COc3ccccc3)ccc21	0	0	43	0	0
CCn1nc(C(=O)Nc2cccc(C(F)(F)F)c2)c(Cl)c1Cl	0	-	0	0	0
CC(=O)Nc1ccc(Nc2cc(C)c3ccccc3n2)cc1	0	-	0	0	0
CC(C)(C)NC(=O)NC(=O)COc1ccc(Br)cc1Br	0	0	-	0	?
Cc1nn(-c2ccc(F)cc2)c2sc(C(=O)N3CCCCCC3)cc12	0	0	63.7	0	-
O=C(C[C@@H]1CC[C@H]2[C@@H](COC[C@H](O)CN2C(=O)Nc2ccc(Cl)c(Cl)c2)O1)NCc1ccc(F)cc1	-	-	0	-	-
CN(C)c1ccc(C(=O)N=c2sccn2C)cc1[N+](=O)[O-]	0	0	56.0	0	0
C[C@@H]1CN([C@@H](C)CO)C(=O)Cc2cc(NC(=O)CCCCCC(=O)Nc3ccccc3N)ccc2O[C@H]1CN(C)Cc1ccncc1	-	-	0	-	-
Cc1ccc(OCC(=O)NCc2ccccn2)c(Br)c1	0	0	55	0	-
CC(=O)OCC(=O)N1N=C(c2ccc3ccccc3c2)CC1c1ccccc1 (configuration not stated)	0	0	-	0	-
NCCSc1c(-c2ccc(Cl)cc2)[nH]c2ccccc12	0	0	0	48	0
COCC(=O)Nc1ccc2c(c1)C(=O)N(C)C[C@@H](OC)[C@@H](C)CN(Cc1cc(F)ccc1F)[C@@H](C)CO2	-	-	0	-	-
c1ccc(-n2ncc3c(N4CCN(CCOc5cccc6ccccc56)CC4)ncnc32)cc1	0	0	0	49.1	0
O=C(C[C@H]1CC[C@H](NS(=O)(=O)c2ccc(F)cc2)[C@@H](CO)O1)NCc1ccc(Cl)c(Cl)c1	-	-	0	-	-
N#Cc1ccccc1OCC(=O)Nc1nnc(C2CC2)s1	0	0	0	64.4	0
CCOC(=O)N/C(N)=N/c1nc2ccccc2s1	0	-	56.6	0	56.1
COCC#Cc1cnc2c(c1)C(=O)N([C@@H](C)CO)C[C@H](C)[C@@H](CN(C)C(=O)Nc1ccccc1F)O2	-	-	0	-	-
O=C(Nc1ccc(Cl)cc1)Nc1ccccc1CC[N+](=O)[O-]	0	0	0	67	0
O=C(Nc1nc2ccccc2[nH]1)Nc1ccccc1F	0	0	0	48	0
CNC[C@@H]1Oc2c(NC(=O)Nc3ccc(C(F)(F)F)cc3)cccc2C(=O)N([C@@H](C)CO)C[C@@H]1C	-	-	0	-	-
SMILES	FXN GAA850 act	MITF act	esBAF inh	AHR act	Wnt act
NC(=O)C1CCN(C(=O)CN2C(=O)c3ccccc3S2(=O)=O)CC1	0	0	0	0	-
Cc1ccc(NC(=O)C(NC2CCCc3ccccc32)c2ccccc2)cc1Cl (configuration not stated)	0	0	0	0	0
O=C(COC(=O)c1ccc(O)cc1O)c1ccc2c(c1)OCO2	0	0	63	0	44
O=C1c2ccccc2/C(=C\C#Cc2ccccn2)N1c1ccccc1	0	95.0	0	0	0
N#Cc1c(-c2ccc([N+](=O)[O-])cc2)nc2n(c1=O)CCS2	0	0	0	0	0
COc1ccc(NC(=O)CC2Nc3ccccc3NC2=O)c([N+](=O)[O-])c1 (configuration not stated)	0	0	-	0	0
O=C(Nc1ccccn1)c1cc2cc([N+](=O)[O-])ccc2s1	0	0	-	0	0
CCOCc1c(C(=O)OCC(=O)/C(C#N)=C(\C)N)oc2ccccc12	0	0	-	0	0
Cc1ccc(NC(=O)c2sc3nc4c(c(-c5ccco5)c3c2N)CCC4)cc1	0	0	0	60.3	0
Cc1c(/C=N/NC(=O)C(NC(=O)c2ccc3c(c2)OCO3)C(C)C)c2ccccc2n1C (configuration not stated)	0	0	-	51	0
O=C(COc1cc(O)c2c(=O)cc(-c3ccccc3)oc2c1)c1ccccc1	0	0	0	0	-
CCOC(=O)CC1COCCN1C(=O)c1ccc2oc(Cc3ccccc3)nc2c1 (configuration not stated)	0	?	52	0	0
C[C@H](CO)N1C[C@H](C)[C@@H](CN(C)C(=O)c2ccccc2)Oc2ncc(C#CC3CC3)cc2C1=O	-	-	0	-	-
O=C(Nc1ccc(F)cc1F)c1cc2ccccc2oc1=O	0	-	0	0	50
COc1ccc(NC(=O)Nc2ccc3c(c2)C(=O)N([C@@H](C)CO)C[C@@H](C)[C@H](CN(C)S(=O)(=O)c2ccccc2)OCCCC[C@H](C)O3)cc1	-	-	0	-	-
Brc1ccc(-c2csc(-c3c[nH]c4ccccc34)n2)cc1	0	0	67	78	0
O=C(C[C@@H]1C[C@H]2c3cc(NS(=O)(=O)c4ccc(F)cc4)ccc3O[C@H]2[C@@H](CO)O1)N1CCOCC1	-	-	0	-	-
COc1cc(NC(=O)COc2ccc(Cl)cc2)ccc1NC(=O)C(C)C	0	0	0	0	0
O=C(Nc1ccc(N2CCCCC2)cc1)c1ccc(F)cc1F	0	0	0	0	44
NC(=O)CSc1nc(N)c2c3c(sc2n1)CCCCC3	0	-	55	0	-
C[C@H]1CCCCO[C@@H](CN(C)S(=O)(=O)c2cccs2)[C@@H](C)CN([C@@H](C)CO)C(=O)c2cc(NS(=O)(=O)c3cn(C)cn3)ccc2O1	-	-	0	-	-
CC1CCC(C(C)C)C(OC(=O)COC(=O)c2cc(O)ccc2N)C1 (configuration not stated)	0	0	-	0	34
Cc1ccc(C(=O)NCCn2cc(SCC(=O)Nc3nnc(C)s3)c3ccccc32)cc1	0	-	58.3	0	0
Cc1ccc(Nc2ncccc2C(=O)O)cc1C	0	0	49.1	0	0
Fc1ccc2c(c1)[C@H]1OCC[C@H]1[C@@H](c1ccco1)N2	0	0	0	0	0
SMILES	FXN GAA850 act	MITF act	esBAF inh	AHR act	Wnt act
CCOc1ccc(N/C=C/C(=O)c2ccc(OC)cc2)cc1	0	0	?	0	0
COc1c(C)cccc1C(=O)Nc1ccc(N2CCOCC2)c(Cl)c1	0	88.9	58.5	0	-
CCn1c(C)nc2cc(C(=O)N/N=C/c3cccc(O)c3O)ccc21	0	0	-	0	41
CC(C)CN(C(=O)CCNC(=O)c1ccc([N+](=O)[O-])cc1)C1CCS(=O)(=O)C1 (configuration not stated)	0	0	0	0	0
COc1ccc(N/C=C\C(=O)c2ccc(Br)cc2)cc1OC	0	0	-	0	0
Clc1ccc2c(c1)[C@H]1OCC[C@H]1[C@@H](c1ccco1)N2	0	0	48.4	0	0
Cc1c(C(=O)Nc2nc3ccccc3[nH]2)oc2ccc(Br)cc12	0	0	-	0	0

Source: PubChem BioAssay (several laboratories)
